Six1-Eya2 inh – blocks human Six1 binding to Eya2. Q15475+O00167. AlphaScreen GST-Six1/His-Eya2 binding, biochemical; stronger effect = lower value. activity change, % (no concentration beside the values). 360,000 compounds, 0.56% hits; in the data active = activity change below about -65%; inconclusive = mostly about -30% to -63%; note: % is set by controls: 0 for no effect and ±100 for the full control effect
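AlphaScreen luminescence read after one hour at 37 °C in darkness. Pin-transferred compounds met GST-Six1 and His-Eya2 protein (5X stock 250 nM/500 nM) plus glutathione donor and Ni-chelate acceptor beads (5X, 50 ug/mL).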
RORgamma inh – blocks mouse ROR gamma transcriptional activity | Potency, µM (highest dose often 53.6 µM), without a hit: top-dose activity change, negative = inhibition, actives largely listed as inhibitors | P51450 | 310,000 compounds, 5.4% hits | Drosophila S2 Gal4-RORgamma UAS-luciferase reporter, 20 h | AID 2551; note: potency is the fitted concentration of half-maximal effect; % is set by controls: 0 for no effect and ±100 for the full control effect; nearly all actives have a fitted effect of over 60% in size
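Luciferase reporter read in Schneider cells carrying Gal4-RORγ (mouse) and UAS-Photinus luciferase; cells given compound 1 h before 700 uM copper sulfate induction, then incubated 20 h at ambient temperature.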
Gal4-VP16 FLuc – inhibits Gal4-VP16 luciferase reporter, ROR gamma counter-screen; Drosophila S2 Gal4-VP16 UAS-luciferase, luminescence, 20 h; Potency, µM (top dose mostly 53.6 µM), for inactives: top-dose activity, negative = inhibition, usual class: inhibitors; 310,000 compounds, 3.5% hits; AID 2546;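 note: Gal4-VP16 expression switched on by copper sulfate through the metallothionein promoter; potency is the fitted concentration of half-maximal effect; % is set by controls: 0 for no effect and ±100 for the full control effect; nearly all actives have a fitted effect of over 50% in size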
MBNL1-CUG inh – blocks human MBNL1 binding to CUG repeat RNA; Q9NR56; TR-FRET MBNL1-His/biotin-(CUG)12 binding, 665/545 ratio; Potency, µM (highest dose often 57.5 µM), for the others: at the highest dose activity change, negative = inhibition, usual class: inhibitors; 280,000 compounds, 0.036% hits; active = well fitted inhibition curve with a large enough effect in the signal ratio, with a control signal flat, not every such curve was filed as active; inconclusive = small, poorly fitted or top-dose-only effect, or effect the other way, or a change in a side signal; inactive = no such curve, though single readings can be large or run the other way; the % refers to the signal ratio; note: potency is the fitted concentration of half-maximal effect; % is set by controls: 0 for no effect and ±100 for the full control effect
Target sequence (Q9NR56 whole entry, looked up): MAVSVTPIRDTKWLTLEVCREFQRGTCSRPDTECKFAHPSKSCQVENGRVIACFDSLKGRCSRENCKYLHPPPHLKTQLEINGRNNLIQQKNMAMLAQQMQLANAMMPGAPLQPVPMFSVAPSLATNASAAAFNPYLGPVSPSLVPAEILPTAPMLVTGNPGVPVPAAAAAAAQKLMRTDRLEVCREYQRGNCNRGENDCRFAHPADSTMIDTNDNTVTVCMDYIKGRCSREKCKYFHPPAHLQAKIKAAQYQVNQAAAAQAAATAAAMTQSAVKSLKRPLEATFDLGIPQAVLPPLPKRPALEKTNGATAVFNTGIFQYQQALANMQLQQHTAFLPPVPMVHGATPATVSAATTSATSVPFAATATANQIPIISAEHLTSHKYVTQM
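His-tagged MBNL1 binding to biotinylated (CUG)12 RNA was measured by TR-FRET using terbium anti-His antibody (0.055 ng/ul final) and streptavidin-XL665 (5 nM final). Compounds were titrated 92 nM to 58 uM; 60 min at room temperature.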
CBFb RUNX1 block – CBF-beta/RUNX1 interaction disruption. Q01196+Q13951. AlphaScreen CBFb-His/RUNX1-biotin binding, biochemical. Potency, µM (top dose mostly 59.8 µM), for the others: top-dose activity, negative = inhibition, most hits filed as inhibitors. 230,000 tested, under 10 active; note: % of control where 0% means no effect
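Interaction loss through any mechanism counts as activity. Pre-formed complex of His-CBF-beta and biotin-RUNX1 (30 nM apiece) is incubated with compound 15 min, then with 50 ng nickel and 50 ng streptavidin beads for 90 min before AlphaScreen detection.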
CtBP-E1A inh – CtBP/E1A binding inhibition. AlphaScreen GST-E1A/His-CtBP binding, 1536-well; stronger effect = lower value. 340,000 compounds, 0.49% hits. activity change, % (concentration not given with the values); in the data active = activity change below about -65%; inconclusive = mostly about -30% to -63%; note: % is set by controls: 0 for no effect and ±100 for the full control effect
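AlphaScreen with 125 nM GST-E1A and 125 nM His-CtBP (5X stocks) in Tris pH 8.0, 300 mM NaCl, BSA, Tween 20, TCEP. Compounds preincubated 2 h at 37 deg C, then glutathione donor/nickel acceptor beads added for 1 h at 37 deg C in dark.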
Active calls of the source: *; u = inconclusive; x = no result given; [ ] = remark or other dose. Compounds with a hit are over-represented: about 5.5% of the library has one in this group of screens. Unless noted, calls come from the whole dose curve; as a rule, active = well fitted curve in the direction sought with a large enough effect; inconclusive = small, poorly fitted or top-dose-only effect, or another doubt; inactive = no such curve, though single readings can be large; an effect the other way counts as inactive or inconclusive.

SMILES	Six1-Eya2 inh	RORgamma inh	Gal4-VP16 FLuc	MBNL1-CUG inh	CBFb RUNX1 block	CtBP-E1A inh
CCOc1cccc(C(=O)NC(=S)NCc2cccnc2)c1	-3	u	u	-13%	-17%	3
O=C(N/N=C/c1ccc(-c2ccc(Cl)c(C(=O)O)c2)o1)c1cc2c(ccc3ccccc32)o1	u	17%	-4%	28%	14%	-85*
CC(C)c1ccc(NC(=S)NCc2ccc3c(c2)OCO3)cc1	-15	13µM*	u	x	-24%	-13
N#Cc1c(N2CCCC(O)C2)nc(N)c2c(N)nc3c(c12)CC(=O)N3C12CC3CC(CC(C3)C1)C2 (stereo unspecified)	-23	4µM*	u	u	-20%	-26
CCN(C(=O)CN1C(=O)S/C(=C\C=C\c2ccccc2)C1=O)C1CCS(=O)(=O)C1 (stereo unspecified)	-8	-24%	-4%	16%	x	x
CCC(C)C(CO)NCCCn1cnc2c(OC)ncnc21 (stereo unspecified)	-1	x	x	x	x	2
COc1ccccc1/C=C/C=N/n1c(-c2ccc(C)cc2)n[nH]c1=S	-8	1.1µM*	2.8µM*	-2%	-2%	-7
Cc1ccccc1C(=O)N/N=C/c1ccccn1	-13	10µM*	u	15%	u	-21
Cc1ccc(/C=c2/sc3nnc(-c4ccccc4Cl)n3c2=O)o1	-4	4.5µM*	u	10%	-9%	-11
Cc1cc(C)n(-c2nc(SCC(=O)NCC3CCCO3)c3c4c(sc3n2)CCCC4)n1 (stereo unspecified)	x	u	-24%	-2%	5%	x
COc1ccc(C2c3ccc4ccccc4c3Oc3ncn(CCO)c(=N)c32)cc1 (stereo unspecified)	-5	u	u	6%	x	2
Cc1ccc(C(c2cc(Cl)c3cccnc3c2O)N2CCN(C)CC2)cc1 (stereo unspecified)	u	1.3µM*	0.71µM*	32%	x	-85*
COC(=O)c1ccc(COc2ccc3c(c2)CCC3)o1	9	35%	-5%	3%	17%	2
COc1ccc(-n2cnc(N)c2C(=O)c2cccc([N+](=O)[O-])c2)cc1	-2	11µM*	-19%	u	9%	-9
COc1cc2c(cc1OC)C(C)=NC1(CCCCC1)C2	5	1%	-4%	16%	6%	2
COC(=O)c1ccc(OC(=O)/C=C/c2ccco2)cc1	-85*	23%	10%	u	x	-93*
CC(NC(=S)NCCCN1CCOCC1)C1CC2CCC1C2 (stereo unspecified)	11	5.6µM*	u	-9%	2%	3
COc1cnc(-c2ccccn2)nc1Oc1ccccc1Cl	3	2.2µM*	13µM*	u	-16%	-2
COC(=O)c1cc(N2C(=O)C3C(C2=O)C2(C)C=CC3(C)O2)ccc1Cl (stereo unspecified)	x	3.5µM*	5.6µM*	-8%	10%	x
Cc1onc(-c2ccccc2)c1C(=O)NCc1ccccc1F	2	9%	5%	-3%	x	14
O=C(c1ccccc1)c1cc(-c2ccccc2)on1	39	u	11µM*	6%	14%	44
COCCNC(=O)C1(C)CCN(C(=O)c2cc(C)n(C(C)(C)C)n2)C1 (stereo unspecified)	8	x	x	x	x	4
CCC(=O)N/C(N)=N/c1nc2ccccc2o1	-12	13µM*	u	x	1%	-25
Fc1ccc(N=C2NN=C(c3cc(F)ccc3F)CS2)cc1	-23	u	u	7%	u	1
O=C(N/N=C/C(Br)=C\c1ccccc1)c1n[nH]c2c1CCC2	-21	u	-73%	27%	-2%	-87*
SMILES	Six1-Eya2 inh	RORgamma inh	Gal4-VP16 FLuc	MBNL1-CUG inh	CBFb RUNX1 block	CtBP-E1A inh
C[C@@](N)(Cc1ccc(O)c(O)c1)C(=O)O	x	11%	4%	x	-1%[21.7 µM]	x
COc1cc([N+](=O)[O-])cc(/C=N/NC(=O)c2cccnc2)c1O	-90*	-21%	-16%	x	x	-92*
N#Cc1cc(-c2ccccc2)[nH]c1-c1nccc2ccccc12	9	10µM*	u	10%	12%	x
Oc1c(C(Nc2ccccn2)c2cccnc2)cc(Cl)c2cccnc12 (stereo unspecified)	-90*	4µM*	4.5µM*	16%	u	-89*
O=C(CSc1n[nH]c(=O)[nH]c1=O)Nc1ccc2c(c1)C(=O)c1ccccc1C2=O	-72*	0%	-16%	u	-16%	-85*
O=C(CN1CCOCC1)NNC(=S)Nc1ccc(Cl)cc1	-25	-34%	4%	1%	-14%	-25
CCN(CC)S(=O)(=O)c1ccc(OC)c(NC(=O)c2cc([N+](=O)[O-])ccc2N2CCOCC2)c1	-3	x	x	x	x	11
CNS(=O)(=O)c1cccc(C(=O)OCC(=O)Nc2ccc(N3CCCCC3)cc2)c1	-6	u	0%	-4%	-23%	-17
Cc1ccc(C2(c3noc(CN4C[C@@H](C)O[C@@H](C)C4)n3)CCCC2)cc1	2	11%	-14%	-5%	15%	7
CN(C)Cc1ccccc1-c1nc(NCc2cccs2)c2ccccc2n1	x	-33%	-11%	x	x	x
COC(=O)C1=C(C(=O)OC)[C@@H]2N(C)c3ccc(OC)cc3[C@@]23C[C@@H](C(=O)OC)N(S(=O)(=O)c2ccc(C)cc2)C3=N1	x	x	x	x	0%[13.1 µM]	x
CCOc1ccc(NC(=O)COC(=O)c2ccc3c(c2)OCCO3)cc1	11	x	x	x	x	1
COc1cc(/C=N/n2c(C3CCCCC3)n[nH]c2=S)ccc1O	-22	-66%	-22%	-1%	x	x
CC1Cc2ccccc2N1c1ncnc(N)c1[N+](=O)[O-] (stereo unspecified)	-8	4.5µM*	u	u	2%	x
Cc1ccc(NC(=O)CSCC(=O)NC2=NCCS2)cc1	4	x	x	x	x	6
C=CCOC(=O)NC(c1ccc(F)c(F)c1)C(C(C)=O)C(=O)OC (stereo unspecified)	x	1%	5%	x	-5%	x
COc1ccc(OC)c(NS(=O)(=O)c2c(C)nc3sccn3c2=O)c1	0	12%	2%	-6%	x	5
Cc1cccn2cc(COc3cccc([N+](=O)[O-])c3)nc12	5	1%	0%	u	6%	1
O=c1c2ccccc2nc(N/N=C/c2c(O)ccc3ccccc23)n1O	-90*	0.89µM*	13µM*	6%	-7%	-94*
CCOC(=O)C1(CCc2ccccc2)CCN(C(=O)C2CCCO2)CC1 (stereo unspecified)	0	0%	u	10%	6%	1
C/C(=N\NC(=S)NCc1ccccc1)c1ccccc1F	-14	1.3µM*	-9%	5%	-16%	-12
C=CCn1c(-c2csc(-c3ccc(Cl)cc3)n2)n[nH]c1=S	-14	u	1.8µM*	0%	3%	-4
COc1ccc(CCN(C)CCc2ccc(OC)c(OC)c2)cc1OC	1	8%	2%	x	u	-9
